High-throughput results (PubChem)
The list is not random: actives were taken first. Their share in the collection is about 1.8%.
PAD4 FP inh: blocks human protein arginine deiminase 4; recombinant PAD4, RCA probe fluorescence polarization; Q9UM07; inhibition, % at 6.36 µM; 330,000 tested, 0.41% active; AID 485272;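 active = percent inhibition above a cutoff equal to the mean of all tested compounds plus 3 SD, cut at about 15% in these data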
LYPLA1 counter: LYPLA1 (human) inhibition in PME1 counter-screen; O75608; recombinant LYPLA1, FP-Rh probe fluorescence polarization; inhibition, % at 5.9 µM; 320,000 tested, 0.16% active; AID 2174;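 active = inhibition above the mean of all tested compounds plus 3 SD, set per campaign, cut at about 14% in these data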;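 also: inhibitors block serine hydrolase probe labeling of LYPLA1 so polarization falls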
Target sequence (O75608 whole entry, looked up): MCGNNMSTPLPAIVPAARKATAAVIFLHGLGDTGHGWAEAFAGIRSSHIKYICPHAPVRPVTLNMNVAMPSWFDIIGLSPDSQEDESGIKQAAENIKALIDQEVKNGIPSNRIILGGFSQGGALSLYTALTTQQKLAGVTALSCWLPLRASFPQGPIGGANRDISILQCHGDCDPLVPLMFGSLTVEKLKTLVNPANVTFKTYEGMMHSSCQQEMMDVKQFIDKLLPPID
LYPLA2 counter: LYPLA2 (human) inhibition in PME1 counter-screen; O95372; recombinant LYPLA2, FP-Rh probe fluorescence polarization; inhibition, % at 5.9 µM; 320,000 tested, 0.38% active; AID 2177;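 active = inhibition above the screen-wide mean plus 3 SD, limit set per campaign, cut at about 26% in these data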
GSTO1 counter: GSTO1 inhibition, counter-screen for RBBP9 inhibitors; P78417; recombinant GSTO1, activity-based probe fluorescence polarization; inhibition, % at 5.96 µM; 300,000 tested, 1.1% active; AID 1974;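 active = inhibition above the campaign mean inhibition plus 3 SD, cut at about 35% in these data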
Fam108B counter: blocks mouse Fam108B hydrolase in RBBP9 counter-screen | recombinant Fam108B, FP-Rh probe fluorescence polarization | inhibition, % at 9.51 µM | 300,000 tested, 0.33% active;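 active = inhibition above the screen mean inhibition plus 3 SD, computed separately per campaign, cut at about 18% in these data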;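 also: inhibitors lower polarization as less probe binds the enzyme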
PME-1 inh: blocks human protein phosphatase methylesterase 1 | Q9Y570 | recombinant PME-1, FP-Rh probe fluorescence polarization | inhibition, % at 5.9 µM | 320,000 tested, 0.53% active | AID 2130;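 active = inhibition above the campaign mean of all compounds plus 3 SD, cut at about 26% in these data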;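 also: competitive labeling of PME-1 active site by serine hydrolase directed probe; inhibitors block probe labeling so polarization falls and inhibition rises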
Target sequence (Q9Y570 whole entry, looked up): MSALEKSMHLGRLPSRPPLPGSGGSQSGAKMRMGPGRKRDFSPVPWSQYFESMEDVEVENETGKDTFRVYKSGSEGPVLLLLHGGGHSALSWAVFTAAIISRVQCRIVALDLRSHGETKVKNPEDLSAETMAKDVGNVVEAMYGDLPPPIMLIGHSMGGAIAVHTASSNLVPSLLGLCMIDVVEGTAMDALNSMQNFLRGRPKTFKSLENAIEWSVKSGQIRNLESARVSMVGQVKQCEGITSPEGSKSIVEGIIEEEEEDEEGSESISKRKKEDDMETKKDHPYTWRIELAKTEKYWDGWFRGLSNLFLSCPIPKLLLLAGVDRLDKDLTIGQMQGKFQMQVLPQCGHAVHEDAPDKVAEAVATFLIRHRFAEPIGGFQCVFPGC
GSTO1 inh conf: GSTO1 (human) inhibition, confirmation. shares compounds with GSTO1 counter. recombinant GSTO1, probe fluorescence polarization. inhibition, % at 5.96 µM. 2,400 tested, 54% active. AID 2176;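 active = inhibition above the primary screen's cutoff, its mean inhibition plus 3 SD, cut at about 35% in these data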;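 also: loss of polarization as inhibitors block binding of rhodamine sulfonate ester activity probe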
GSTO1 ABPP inh: inhibitors of recombinant human GSTO1; shares compounds with GSTO1 counter; gel ABPP SE-Rh probe fluorescence; inhibition, % at 1 µM; 130 tested, 30% active; AID 463110;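 active = inhibition of the enzyme GSTO1 above about 75%, limit read from the data; inactive = inhibition below that limit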
Hits are given with their value; . = inactive; / = no result shown.

SMILES	PAD4 FP inh	LYPLA1 counter	LYPLA2 counter	GSTO1 counter	Fam108B counter	PME-1 inh	GSTO1 inh conf	others
CCCN(C(=O)CCl)C1=CCCCC1	.	.	.	38	.	.	58	GSTO1 ABPP inh=.
O=C(Nc1ccc2c(c1)OCO2)NC1(C(F)(F)F)Oc2ccccc2O1	.	.	.	48	.	.	.
NC(=O)CN1CCN(c2cccc(Cl)c2)CC1	.	.	.	.	.	.	/
Cc1cc(C)cc(N=Cc2[nH]c3ccc(Br)c(Cl)c3c2O)c1	.	.	.	.	.	.	/
COc1cc(C2Nc3ccc4ncccc4c3C3=C2C(=O)CCC3)cc(OC)c1O (stereo unspecified)	.	.	.	.	.	.	/
COc1cccc(N=Nc2ccc(O)c3ncccc23)c1	.	.	.	39	.	.	.
CCN(CC)c1ccc2c(O)cc(=O)oc2c1	.	.	.	54	.	.	.
NS(=O)(=O)c1ccc(CNC(=O)C(c2ccccc2)c2ccccc2)cc1	.	.	.	.	.	.	/
CCc1cc(=O)oc2cc(OC(C)=O)cc(OC(C)=O)c12	.	.	.	47	.	.	.
CCOC(=O)NC1(NCc2ccccc2)Oc2ccccc2O1	.	.	.	61	.	.	.
O=[N+]([O-])c1ccc2cn(-c3ccccc3)nc2c1	.	.	.	.	.	.	/
CCCC(=O)NC(c1ccccc1)c1c(O)ccc2ccccc12 (stereo unspecified)	.	.	.	.	.	.	/
CCOc1ccccc1N1CCN(C(=O)CCCN2C(=O)c3cccc4cccc(c34)C2=O)CC1	.	.	.	.	.	.	/
CCOC(=O)NCCc1c(C)nc2c(c(C)nn2C(C)(C)C)c1C	.	.	.	.	.	.	/
Oc1ccc(CCNc2c3ccccc3nc3ccccc23)cc1O	.	.	.	48	.	.	.
COc1ccccc1N=Nc1ccc(O)c2ncccc12	.	.	.	51	.	.	.
CCOC(=O)C1=C(C)N(c2ccc(OC)cc2)C(=O)/C1=C\c1ccc(O)c(OCC)c1	.	.	.	57	.	.	.
Cc1cc(O)c(C(C)C)cc1N=Cc1ccccc1O	.	.	.	54	.	.	.
COc1ccc(-c2cc(CCC(=O)N3CCN(c4cc(C)ccc4C)CC3)[nH]n2)cc1	.	/	/	/	/	/	/
COc1ccc(N2C(=O)c3ccccc3C2O)cc1 (stereo unspecified)	.	.	.	.	.	.	/
Cc1ccc(NC(=O)COC(=O)CCc2ccc(S(=O)(=O)N3CCOCC3)cc2)cc1F	.	.	.	40	.	.	.
COc1ccc(C(=O)N/N=C/c2ccc(OC)c(COc3ccccc3)c2)cc1	.	.	.	.	.	.	/
CCCCN1CC(=O)N2[C@H]3c4cc(Br)ccc4OC[C@@H]3[C@H](C(=O)OCC)[C@]2(C)C1=O	.	.	.	/	/	.	/
Cc1cc(CSc2ccccc2)ccc1NC(=O)c1ccc(C)c([N+](=O)[O-])c1	.	.	.	.	.	.	/
Cc1cc(OCC(=O)O/N=C(\N)c2ccccc2)ccc1Br	.	.	.	.	.	.	/
SMILES	PAD4 FP inh	LYPLA1 counter	LYPLA2 counter	GSTO1 counter	Fam108B counter	PME-1 inh	GSTO1 inh conf	others
C/C(=N\NS(=O)(=O)c1ccc(Cl)c([N+](=O)[O-])c1)c1cc2ccccc2o1	.	.	.	40	.	.	.
Cc1nc(C(N)=O)c(N)n1CCc1ccccc1	.	.	.	.	.	.	/
CC(=O)NN1C(=O)c2ccccc2NC1c1ccc([N+](=O)[O-])o1 (stereo unspecified)	.	.	.	.	.	.	/
Cc1ccc(NC(=S)N/N=C2\CC(C)(C)Oc3ccc(O)cc32)cc1	.	.	.	.	.	.	/
O=C(O)CCN1C(=O)C2C3CC(C2C1=O)C1C(c2ccccc2)c2sc(=O)n(-c4ccccc4)c2SC31 (stereo unspecified)	.	.	.	.	.	.	/
CC(=O)OCCCNc1cc(Sc2nc3ccccc3s2)c2nonc2c1[N+](=O)[O-]	.	.	.	45	.	.	.
COc1ccc(S(=O)(=O)NCCC(=O)OCC(=O)NC2CC2)cc1	.	/	/	/	/	/	/
CSc1ccc(C(c2c(C)[nH][nH]c2=O)c2c(C)[nH][nH]c2=O)cc1	.	.	.	39	.	.	.
CCc1nc(N2CCN(C(=O)CCl)CC2)c2c3c(sc2n1)CC(C)CC3 (stereo unspecified)	.	.	.	63	.	.	79	GSTO1 ABPP inh=.
COc1ccccc1/C=C1\SC(=O)N(CCC(=O)NNC(=O)c2ccccc2Cl)C1=O	.	.	.	51	.	.	.
CSc1nnc2ccc(-c3ccccn3)nn12	.	.	.	.	.	.	/
CC(C)C(C)NC(=O)CN1C(=O)NC(c2ccccc2)(c2ccccc2)C1=O (stereo unspecified)	.	.	.	.	.	.	/
COCCn1c(SCC(=O)Nc2ccc3[nH]c(=O)[nH]c3c2)nc2ccccc21	.	/	/	/	/	/	/
O=C(CCc1ccc(O)cc1)c1c(O)cc(O)cc1O	.	.	.	46	.	.	.
COCCN1C=C2C(=O)C(C)(OC(=O)CCC(=O)OC)C(=O)C(Br)=C2C=C1c1ccc(OC)cc1 (stereo unspecified)	.	.	.	55	.	.	61
O=C(C1CCN(S(=O)(=O)c2cccs2)CC1)N1CCN(c2ccccc2)CC1	.	.	.	.	.	.	/
Cc1c(Br)c(O)c(Br)c(O)c1/C=N/n1c(-c2ccccc2)n[nH]c1=S	.	.	.	58	.	.	35
O=C(NNC(=O)C(Cl)Cl)c1cnn(-c2ccccc2)c1C(F)(F)F	.	.	.	49	.	.	.
COC(=O)c1ccccc1NC(=O)CCCN1C(=O)C(c2ccccc2)Oc2cccnc21 (stereo unspecified)	.	.	.	.	.	.	/
Cc1nn(-c2ccccc2)c(Cl)c1CN(C(=O)CCl)c1ccc(Cl)cc1	.	.	.	82	.	.	93	GSTO1 ABPP inh=88
CC(C)CC1Nc2ccc(C(=O)NCc3ccc4c(c3)OCO4)cc2NC1=O (stereo unspecified)	.	.	.	45	.	.	.
COc1cccc(/C=N/NC(=O)NC2CCCCC2)c1O	.	.	.	38	.	.	.
O=C(Cc1ccc2c(c1)OCCO2)c1c(O)cc(O)cc1O	.	.	.	51	.	.	.
